An excerpt weighted towards active compounds, which were near 19% of everything screened.
KB-V1 MDR tox – kills drug-selected multidrug resistant KB-V1 cells; KB-V1 MDR cells viability, CellTiter-Glo, 72 h; Potency, µM (titrated, usually from 46.1 µM), actives largely listed as cytotoxic; 400,000 tested, 3.4% active; also: nearly all actives have a fitted effect of over 60% in size
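Cytotoxicity toward P-gp-expressing KB-V1 cells was determined as loss of CellTiter-Glo luminescence after 72 h at 37 degrees C. Compounds were tested in quantitative HTS format across a concentration range, with curves fitted to normalized data.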
HT1080 IDH1KD tx – toxicity to HT-1080 IDH1 knockdown cells (counter line). AID 686971. HT-1080 IDH1 knockdown viability, ATP luminescence, 48 h. Potency, µM (titrated, usually from 46.1 µM), usual class: cytotoxic. 360,000 tested, 2% active
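In this qHTS, HT-1080 cells depleted of IDH1 are exposed for 48 h at 37 °C to compound titrations. Toxicity is scored from CellTiter-Glo luminescence, with DMSO as full viability and medium alone as none.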
HT1080-NT tox – kills 2HG-producing HT-1080-NT fibrosarcoma cells. HT-1080-NT fibrosarcoma viability, CellTiter-Glo ATP luminescence, 48 h. Potency, µM (highest dose often 46.1 µM), usual class: cytotoxic. 360,000 tested, 1.6% active. AID 686970;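 also: NT is the 2HG producing partner of a matched IDH1 knockdown line; nearly all actives have a fitted effect of over 55% in size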
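Toxicity toward the 2HG-producing NT line was scored as %Activity, normalised to DMSO and no-cell wells, from CellTiter-Glo luminescence after 48 hours' treatment.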
DT40 TDP1 CPT – DT40-hTDP1 cell growth loss with CPT; chicken DT40 Tdp1-/-;hTDP1 cells + 20 nM CPT, ATP luminescence, 48 h; Potency, µM (doses to about 46.2 µM), most hits filed as inhibitors; 420,000 tested, 12% active; AID 686979; also: nearly all actives have a fitted effect of over 55% in size
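Chicken DT40 Tdp1-/- cells complemented with human TDP1, 400 cells/well, exposed to compounds plus 20 nM camptothecin for at least 48 h at 37 C; viability read as ATP content by CellTiter-Glo luminescence.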
TDP1 cell noCPT – qHTS for Inhibitors of human tyrosyl-DNA phosphodiesterase 1 (TDP1): qHTS in cells in absence of CPT; DT40 Tdp1-/- hTDP1 cells, no CPT, ATP luminescence, 48 h; Potency, µM (highest dose often 46.2 µM), most hits filed as inhibitors; 420,000 tested, 15% active; AID 686978, 2013; also: nearly all actives have a fitted effect of over 55% in size
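Luminescent ATP content (CellTiter-Glo) served as the growth readout. Knockout chicken DT40 cells expressing human TDP1 were exposed to compounds without camptothecin for a minimum 48 hr at 37 °C.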
KB-3-1 cytotox – kills parental KB-3-1 adenocarcinoma cells | Potency, µM (highest dose often 46.1 µM), actives largely listed as cytotoxic | AID 1347075 | KB-3-1 viability, CellTiter-Glo ATP luminescence, 72 h | 400,000 tested, 1.4% active; also: nearly all actives have a fitted effect of over 60% in size
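Viability of parental KB-3-1 cells, measured by CellTiter-Glo luminescence, followed a 72 h incubation at 37 °C with pinned compounds in phenol-red-free DMEM containing 10% FBS.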
Numbers stand for hits; – = inactive; ? = inconclusive; · = no result given; [ ] = dose if it differs, or a comment. Calls follow the shape of the dose curve; as a rule, active = well fitted curve in the direction sought with a large enough effect; inconclusive = small, poorly fitted or top-dose-only effect, or another doubt; inactive = no such curve, though single readings can be large; an effect the other way counts as inactive or inconclusive.

SMILES | KB-V1 MDR tox | HT1080 IDH1KD tx | HT1080-NT tox | DT40 TDP1 CPT | TDP1 cell noCPT | KB-3-1 cytotox
COc1ccc(-c2cn3nc(N4CCCC(C(=O)Nc5cccc(Cl)c5C)C4)sc3n2)cc1 (centres undefined) | – | · | · | ? | 21µM | –
COC(=O)c1cc(C)nc2c1c(=O)nc(SCc1ccccc1Cl)n2C1CC1 | – | · | · | – | – | –
OCCCc1nc2ccccc2n1Cc1ccccc1 | – | – | – | ? | – | –
COc1ccc(CNCCCSc2nnnn2-c2ccccc2)cc1 | – | · | · | ? | ? | –
O=C1NC2CCCCC2C(=O)N1OS(=O)(=O)c1ccccc1 (centres undefined) | – | ? | – | 2.6µM | 12µM | ?
COc1cccc(N2CC(NC(=O)/C=C\c3ccc4c(c3)OCO4)CC2=O)c1 (centres undefined) | · | · | · | – | – | ·
Cc1cc2cc(C)c3nnc(SCC(=O)Nc4ccc(S(=O)(=O)N5CCCCC5C)cc4)n3c2cc1C (centres undefined) | – | – | – | ? | 10.3µM | –
CCOC(=O)N1CCN(C(C(=O)NC2CCCC2)c2ccco2)CC1 (centres undefined) | ? | – | – | ? | – | –
COc1c(C)cc(Br)cc1C(=O)Nc1cccc(-c2nc3ncccc3o2)c1 | ? | – | – | 21µM | 21µM | ?
CNC(=O)c1ccccc1NC(=O)c1cccc(S(=O)(=O)N2CCC(C)CC2)c1 | ? | – | – | 21µM | 16µM | –
Cc1cc(=O)oc2ccc(OCC(=O)N3CCC(C)CC3)cc12 | ? | –[9.24 µM] | – | ? | 26µM | –
O=C(Nc1nc(-c2cccs2)c(-c2cccs2)s1)C1(c2ccccc2)CC1 | 18µM | – | – | ? | ? | –
CC1CCCC(C)N1CCCNC(=O)C1CCCN(S(=O)(=O)N2CCCCC2)C1 (centres undefined) | – | – | – | – | – | –
Cn1c(SCC(=O)NC(C)(C)C)nnc1-c1ccc(C(C)(C)C)cc1 | 21µM | – | – | ? | 23µM | –
O=C(COC(=O)c1ccccc1C(=O)c1ccc(Cl)cc1)NCc1ccccc1 | – | – | – | ? | 18µM | –
COC(=O)c1[nH]c(C)c(/C(O)=C2\C(=O)C(=O)N(CCN3CCOCC3)C2c2ccc(C)o2)c1C (centres undefined) | ? | – | – | – | – | –
CCCCN1CC(N2CCN(C(=O)c3ccco3)CC2)CS1(=O)=O (centres undefined) | – | – | – | – | – | –
COc1ccccc1CNC(=O)c1ccc(Cn2c(SCc3ccccc3)nc3cccnc32)cc1 | – | · | · | ? | ? | –
CCNC(=S)Nc1nc2c(cc1C(=O)OCC)CCCC2 | – | – | – | ? | ? | –
O=S1(=O)CCO[C@H]2CCCC[C@@H]2N1Cc1ccccc1F | – | · | · | ? | ? | –
Cc1c(C(=O)NCCc2cccnc2)cnn1-c1ncc2c(n1)-c1ccccc1CC2 | · | · | · | –[9.04 µM] | ? | ·
O=C(Cc1ccc(F)cc1)N1CCC(CC2CC(c3ccc(Cl)cc3)=NO2)(C(=O)NCC2CCCCC2)CC1 (centres undefined) | – | – | – | ? | ? | ?
Cn1c(=O)c2cc(NC(=O)NCc3ccc(Cl)cc3Cl)ccc2n1Cc1ccc(F)cc1 | – | ? | – | ? | ? | ?
CN1CCN(c2ncc3ncc(=O)n(C[C@H]4CCCO4)c3n2)CC1 | · | · | · | – | – | ·
O=C(NNC(=S)NC(=O)c1sc2ccccc2c1Cl)c1ccc(Cl)cc1 | ? | ? | ? | 18.4µM | ? | –
SMILES | KB-V1 MDR tox | HT1080 IDH1KD tx | HT1080-NT tox | DT40 TDP1 CPT | TDP1 cell noCPT | KB-3-1 cytotox
COc1c(Cl)ccc(Cl)c1C(=O)NC(=S)N1CCOCC1 | – | – | – | – | ? | –
CC(C)OCCCNC(=O)CN1CCN(Cc2ccccc2Cl)C1=O | – | – | – | ? | 18µM | –
O=C(c1ccco1)N1CCC2(CC1)CCN(c1ccc(-c3ccccc3)cc1)CC2 | · | · | · | – | – | ·
Cc1ccc2ncc(C(=O)Nc3ccc(F)cc3F)c(=O)n2c1 | – | · | · | – | – | –
Cc1ccc(NS(=O)(=O)c2cc3c(cc2Cl)NC(=O)C3)cc1C | – | · | · | · | · | –
O=C(CNS(=O)(=O)c1ccccc1)NCC(=O)OCc1ccc(Br)cc1 | – | – | – | 20.6µM | ? | –
Cc1ccc(-c2nc3cc(C)c(Br)c(C)n3c2CC2CCCCC2)cc1 | – | – | – | ? | 13µM | ?
COc1ccc(NC(=O)CC2C(=O)N(c3ccc(F)cc3)C(=O)N2CCc2sccc2C)cc1 (centres undefined) | – | · | · | ? | ? | –
CCOC(=O)c1cnc2c(cnn2C)c1Oc1ccc(OC)cc1 | ? | – | – | ? | – | –
Cn1c2ccccc2c2ncn(CCC3=CCCCC3)c(=O)c21 | 16.4µM | – | – | ? | ? | –
CCN(CC)CCC(=O)N1C/C(=C/c2ccccc2)C(=O)/C(=C\c2ccccc2)C1 | ? | 2.9µM | ? | 1.8µM | 3.7µM | –
COc1ccccc1OCC(=O)Nc1nc(-c2ccc(Br)cc2)ns1 | · | · | · | – | – | ·
CCCCCN1C(C(=O)c2ccccc2)=C(NC(C)=O)c2ccccc2S1(=O)=O | ? | · | · | 16.4µM | 18.4µM | ?
Cc1ccccc1-c1cc2nc(NCc3ccc(N(C)C)cc3)n(C)c(=O)c2s1 | ? | ? | ? | ? | 16µM | –
COc1ccc(-c2oc3ncn4nc(COc5cccc(C)c5C)nc4c3c2-c2ccc(OC)cc2)cc1 | – | · | · | – | – | –
Cc1ccc(C(=O)NCC(=O)NCC(c2cccs2)N(C)C)cc1C (centres undefined) | 15µM | – | – | – | – | –
NC(=S)NCCC[C@H](N)C(=O)O | · | · | · | – | – | ·
O=C(Nc1ccncc1)c1ccc2c(c1)S(=O)(=O)c1ccccc1C2=O | – | – | – | 14.6µM | 11.6µM | ?
CCCc1cc(=O)oc2c3c(cc(OCC(=O)NCCN4CCOCC4)c12)OC(C)(C)CC3 | ? | – | – | ? | ? | –
COc1cccc(-c2nnc3sc(-c4cccs4)nn23)c1 | – | – | – | 15µM | 16µM | –
CCc1ccccc1NC(=O)CN1CCN(C(=O)CNC(=O)c2ccc(-c3ccccc3)cc2)CC1 | ? | ? | –[9.24 µM] | 4.61µM | 7.31µM | –
Cc1cc(C)cc(OCC(=O)NNC(=S)NC(=O)C2CC2)c1 | – | ? | – | 18.4µM | 13µM | ?
CCN(CC)CCn1c(SCC(=O)Nc2ccc3c(c2)CCC3)nc2ccccc2c1=O | ? | ? | ? | ? | 2.31µM | –
N#Cc1c(NC(=O)CSc2ncn[nH]2)sc2c1CCCCC2 | 4.11µM | ? | ? | – | – | –
CCOC(=O)N1CCN(C(=O)CCSc2ccc(C)cc2)CC1 | – | – | – | 23µM | 23µM | –

Screening data (PubChem)
